KDM5B inh = Primary screen for KDM5B Histone Demethylases FDH-coupled qHTS. Lysine-specific demethylase 5B (Homo sapiens), Q9UGL1. KDM5B demethylase, FDH-coupled NADH fluorescence (FDH is formaldehyde dehydrogenase). Potency, µM (series often up to 57.7 µM), usual class: inhibitors. 2.6% of 220,000 active. AID 1347165, 2019; note: potency is the fitted concentration of half-maximal effect; 0% is about no effect; nearly all actives have a fitted effect of over 70% in size
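Compound dilutions met 200 nM (final) KDM5BΔAP for 10 min at room temperature before substrate addition. The substrate mix held 12.5 µM H3K4me3 with cofactors 25 µM α-ketoglutarate and 50 µM Fe²⁺. NADH signal gain over 30 min defined activity.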
IP6K1 inhibitor = Primary qHTS assay for small molecule inhibitors of Inositol hexaphosphate kinase 1 (IP6K1); Inositol hexakisphosphate kinase 1 (Homo sapiens), Q92551; IP6K1 kinase, ADP-Glo luminescence, 2 h; hits give low values; activity change, % (series mostly up to about 58 µM); 0.81% of 140,000 active; in the data active = activity change below about -25%; note: % is set by controls: 0 for no effect and ±100 for the full control effect
Target sequence (Q92551 whole entry, looked up): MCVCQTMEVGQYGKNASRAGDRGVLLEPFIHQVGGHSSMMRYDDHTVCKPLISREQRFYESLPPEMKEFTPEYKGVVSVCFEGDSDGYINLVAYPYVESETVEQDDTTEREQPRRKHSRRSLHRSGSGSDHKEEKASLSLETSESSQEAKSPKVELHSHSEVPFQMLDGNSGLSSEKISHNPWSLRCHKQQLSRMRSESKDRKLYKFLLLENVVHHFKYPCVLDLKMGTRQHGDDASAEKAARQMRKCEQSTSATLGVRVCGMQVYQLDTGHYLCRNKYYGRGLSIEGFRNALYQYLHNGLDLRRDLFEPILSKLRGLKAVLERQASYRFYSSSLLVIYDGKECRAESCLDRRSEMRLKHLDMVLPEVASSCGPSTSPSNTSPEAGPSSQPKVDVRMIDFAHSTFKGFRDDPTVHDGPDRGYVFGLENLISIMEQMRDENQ
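ADP-Glo luminescence measures ADP made by human IP6K1 during a 2 h RT reaction with ATP/IP6 (mix at 1.3 mM/130 uM); top library doses 57.5 and 19.1 uM final.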
SNCA expr inhib = Primary qHTS assay for inhibitors of alpha-synuclein gene (SNCA) expression; 0.17% of 140,000 active; AID 1671194, 2021; Potency, µM (top dose mostly 57.2 µM), for inactives: at the top dose activity change, negative = inhibition, actives largely listed as inhibitors; HEK-293 SNCA-luciferase knock-in, luminescence, 24 h;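 note: potency is the fitted concentration of half-maximal effect; plate controls were DMSO cells for no effect and cell-free wells for full effect; nearly all actives have a fitted effect of over 45% in size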
SNCA viab count = GF-AFC viability counterscreen for inhibitors of alpha-synuclein gene (SNCA) expression; HEK-293-SNCA-luc viability, GF-AFC fluorescence, 24 h; Potency, µM (titrated, usually from 57.1 µM), for inactives: top-dose activity change, negative = cytotoxicity, hits mostly cytotoxic; 0.12% of 150,000 active; AID 1671193, 2021;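 note: potency is the fitted concentration of half-maximal effect; 0% = DMSO-treated cells and -100% = medium-only wells without cells; nearly all actives have a fitted effect of over 30% in size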
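HEK-293-SNCA-luc cells (1500/well) plated 24 h, then exposed 24 h to a dilution series; GF-AFC added 30 min at 37C, fluorescence 405/540 nm; normalised to medium-only and DMSO wells, Hill fit.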
* hit, by the source's call; ! = not active in a repeat; [ ] = remark or other dose. Most compounds without a hit are left out; they make up all but 2.8% or so of the library. Unless noted, calls come from the whole dose curve; as a rule, active = well fitted curve in the direction sought with a large enough effect; inconclusive = small, poorly fitted or top-dose-only effect, or another doubt; inactive = no such curve, though single readings can be large; an effect the other way counts as inactive or inconclusive.

Results for COc1ccc(C(=O)c2cnc[nH]2)cc1 ?
KDM5B inh: inactive

What do the screens show for `O=C(c1sccc1-c1ccccc1)N1CCN(S(=O)(=O)c2cc(F)ccc2F)CC1`?
KDM5B inh: inactive

How did Cc1ccc(C)c(C(O)Cn2ccn3nc(-c4cccc(Br)c4)cc3c2=O)c1 (stereo unspecified) do in these assays?
KDM5B inh: 32µM*; IP6K1 inhibitor: -4; SNCA expr inhib: -5%; SNCA viab count: -20%

Results for CCn1ncc(N2CCCC(CC(=O)NCc3cccc(F)c3)C2)cc1=O (stereo unspecified) ?
KDM5B inh: inactive; IP6K1 inhibitor: 46; SNCA expr inhib: 11%; SNCA viab count: 2%

How did N#Cc1cccc(-c2cn3c(n2)N(C(=O)c2ccco2)CCC3)c1 do in these assays?
KDM5B inh: 25µM*; IP6K1 inhibitor: 17; SNCA expr inhib: 16%; SNCA viab count: -6%

Results for c1ccc(-c2nc3ncccc3[nH]2)nc1 ?
KDM5B inh: 32µM*!; IP6K1 inhibitor: 0; SNCA expr inhib: 83%[87.6 µM]; SNCA viab count: 12%[87.6 µM]

What do the screens show for `Cc1ccc(NC(=O)c2nc(S(C)(=O)=O)ncc2N(Cc2ccco2)Cc2cccs2)cc1C`?
KDM5B inh: inactive; IP6K1 inhibitor: -14; SNCA expr inhib: 4%; SNCA viab count: inconclusive

How did COc1ccc(-c2nccn3cc(C(=O)NCc4nc5ccccc5n4C)nc23)cc1 do in these assays?
KDM5B inh: 7.9µM*; IP6K1 inhibitor: 16; SNCA expr inhib: -5%; SNCA viab count: -26%

How did Cc1ccccc1-c1noc(-c2ccc(Br)cc2)n1 do in these assays?
KDM5B inh: inactive

What do the screens show for `CN(C)C(=O)c1ccc2c(c1)N(C)C(CC(=O)NC(C)(C)c1ccccc1)CO2` (stereo unspecified)?
KDM5B inh: inactive; IP6K1 inhibitor: 9; SNCA expr inhib: inconclusive; SNCA viab count: 3%

What do the screens show for `CC1(COc2ccccc2)COc2ccc(C(=O)NCc3ccc4c(c3)OCO4)cc2N1` (stereo unspecified)?
KDM5B inh: inconclusive; IP6K1 inhibitor: 10; SNCA expr inhib: inconclusive; SNCA viab count: -19%[87.6 µM]

Results for COc1ccc(S(=O)(=O)N2CC[C@@H](CC(=O)O)[C@@H](CC3=NCCc4cc(OC)c(OC)cc43)C2)cc1 ?
KDM5B inh: inactive; IP6K1 inhibitor: -1; SNCA expr inhib: 1%; SNCA viab count: 17%

How did COc1cccc(NC(=O)NC[C@@H]2C=C(C)[C@H](CC(=O)N3CCN(c4ccccn4)CC3)C[C@H]2C(C)C)c1 do in these assays?
KDM5B inh: 32µM*; IP6K1 inhibitor: 5; SNCA expr inhib: inconclusive; SNCA viab count: inconclusive

Results for CCCCCCCCCCCCS(=O)(=O)CC(C)C(N)=O (stereo unspecified) ?
KDM5B inh: inactive

How did CNC(=O)c1cccc(-c2cnc(Nc3ccccc3)c3c2CCO3)c1 do in these assays?
KDM5B inh: 32µM*; IP6K1 inhibitor: -18; SNCA expr inhib: 172%[87.6 µM]; SNCA viab count: -17%[87.6 µM]

How did COCCNC(=O)c1ccc2c(c1)NC(C)(COc1ccc(OC)cc1)CO2 (stereo unspecified) do in these assays?
KDM5B inh: 35µM*; IP6K1 inhibitor: -9; SNCA expr inhib: -6%[87.6 µM]; SNCA viab count: 16%[87.6 µM]

Results for c1ccc(Nc2ncc(-c3ccccc3)c3c2OCC3)cc1 ?
KDM5B inh: inactive; IP6K1 inhibitor: -10; SNCA expr inhib: 117%[87.6 µM]; SNCA viab count: 5%[87.6 µM]

How did COc1cc(F)c(CN2CCC3(CC2)C(C(=O)O)CC(=O)N3C)cc1OC (stereo unspecified) do in these assays?
KDM5B inh: inactive; IP6K1 inhibitor: 39; SNCA expr inhib: 10%; SNCA viab count: 0%

Results for Cc1cc(=O)n(CC(=O)Nc2ccc(Br)cc2)c(N2CCc3ccccc3C2)n1 ?
KDM5B inh: inconclusive; IP6K1 inhibitor: 14; SNCA expr inhib: -44%; SNCA viab count: -22%

What do the screens show for `Cc1cc(C[C@@H]2COC[C@@H]2NC(=O)c2cc(-c3ccccc3O)n[nH]2)on1`?
KDM5B inh: inactive; IP6K1 inhibitor: -8; SNCA expr inhib: -40%; SNCA viab count: -20%

What do the screens show for `CC1(CCCCc2ccccc2)COc2ccc(C(=O)NC3CCOCC3)cc2N1` (stereo unspecified)?
KDM5B inh: 35µM*; IP6K1 inhibitor: 10; SNCA expr inhib: inconclusive; SNCA viab count: 3%[87.6 µM]

How did O=C(Nc1ccc(S(=O)(=O)N(Cc2ccccc2)c2ccccc2)cc1)c1ccccc1F do in these assays?
KDM5B inh: inactive; IP6K1 inhibitor: 21; SNCA expr inhib: -7%; SNCA viab count: -5%

How did c1ccc(CCc2nc3nccc(-c4ccco4)n3n2)cc1 do in these assays?
KDM5B inh: 25µM*; IP6K1 inhibitor: -11; SNCA expr inhib: 17%; SNCA viab count: 1%

How did O=C(NCC1CCCO1)c1ccc2oc(-c3ccc(C(F)(F)F)cc3)nc2c1 (stereo unspecified) do in these assays?
KDM5B inh: 25µM*; IP6K1 inhibitor: -1; SNCA expr inhib: 88%; SNCA viab count: -3%

How did CSc1cccc(NC(=O)c2cc3c(N4CCCC4)nc(C)cn3n2)c1 do in these assays?
KDM5B inh: inactive; IP6K1 inhibitor: 0; SNCA expr inhib: 20%; SNCA viab count: 2%

Results for O=C1Nc2ccc(/C=C/c3ccccc3)cc2C(=O)N2C[C@H](O)C[C@@H]12 ?
KDM5B inh: 28µM*; IP6K1 inhibitor: 5; SNCA expr inhib: 102%[87.6 µM]; SNCA viab count: -2%[87.6 µM]

What do the screens show for `Cc1noc(C)c1COc1ccc(C(=O)N[C@@H]2CN(C(=O)Nc3cccc(C(F)(F)F)c3)CCC[C@H]2O)cc1`?
KDM5B inh: inactive; IP6K1 inhibitor: -6; SNCA expr inhib: 6%; SNCA viab count: -28%

What do the screens show for `Cc1cc(C)n(Cc2ccc(C(=O)NCC3Cn4cccc4CN3Cc3ccccc3)o2)n1` (stereo unspecified)?
KDM5B inh: 32µM*; IP6K1 inhibitor: -18; SNCA expr inhib: 6%; SNCA viab count: 4%

Results for COCCNc1cc(-c2noc([C@@H]3CCCN3Cc3ccccn3)n2)ccn1 ?
KDM5B inh: 32µM*; IP6K1 inhibitor: 9; SNCA expr inhib: 61%[87.6 µM]; SNCA viab count: -6%[87.6 µM]

What do the screens show for `O=c1ccc(N2CCC(NS(=O)(=O)c3ccccc3Cl)CC2)nn1CC1CC1`?
KDM5B inh: inconclusive; IP6K1 inhibitor: -3; SNCA expr inhib: inconclusive; SNCA viab count: inconclusive

Results for CCOCC1(C)COc2ccc(C(=O)NCc3cc(OC)cc(OC)c3)cc2N1 (stereo unspecified) ?
KDM5B inh: 32µM*; IP6K1 inhibitor: 2; SNCA expr inhib: -12%[87.6 µM]; SNCA viab count: 3%[87.6 µM]

Results for CCn1nccc1C(=O)NCc1cc(C)cc2c(C)c(-c3ccccc3)[nH]c12 ?
KDM5B inh: 13µM*; IP6K1 inhibitor: 18; SNCA expr inhib: -9%; SNCA viab count: inconclusive

How did Cc1ccc(C(=O)NCc2nnc3c(-c4nc(C(C)C)no4)cccn23)cc1 do in these assays?
KDM5B inh: inconclusive; IP6K1 inhibitor: 18; SNCA expr inhib: -22%; SNCA viab count: 6%

What do the screens show for `COc1ccc(-c2coc3cc(OCCN4CCN(CCO)CC4)ccc3c2=O)cc1`?
KDM5B inh: inactive
